# Source: PubChem BioAssay
# Rows were chosen to be rich in hits. Some 13% of all compounds tested hit in one or more screens of this group.
# UCHL1 block: inhibitors of human UCHL1 deubiquitinase; purified UCHL1, Ub-rhodamine cleavage fluorescence; inhibition, % at 20 µM; 0.2% of 47,000 active; Ubiquitin carboxyl-terminal hydrolase isozyme L1 (Homo sapiens), P09936
# Target sequence (P09936 whole entry, looked up): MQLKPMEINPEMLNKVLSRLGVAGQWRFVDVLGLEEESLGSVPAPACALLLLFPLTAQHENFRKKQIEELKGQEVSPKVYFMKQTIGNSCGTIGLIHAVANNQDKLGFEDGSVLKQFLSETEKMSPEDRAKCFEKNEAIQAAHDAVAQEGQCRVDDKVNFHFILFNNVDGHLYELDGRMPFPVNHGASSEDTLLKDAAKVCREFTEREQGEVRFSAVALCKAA
# USP7 inh: inhibitors of human USP7 deubiquitinase | 0.3% of 47,000 active | AID 1645854, 2021 | inhibition, % at 20 µM | purified USP7, Ub-rhodamine cleavage fluorescence | Ubiquitin carboxyl-terminal hydrolase 7 (Homo sapiens), Q93009
# USP10 inh: inhibitors of human USP10 deubiquitinase. inhibition, % at 20 µM. 1.1% of 47,000 active. Ubiquitin carboxyl-terminal hydrolase 10 (Homo sapiens), Q14694. AID 1645856, 2021. purified USP10, Ub-rhodamine fluorescence, 60 min
# USP30 inh: inhibitors of human USP30 deubiquitinase; Ubiquitin carboxyl-terminal hydrolase 30 (Homo sapiens), Q70CQ3; AID 1645860, 2021; 5.3% of 47,000 active; purified USP30, Ub-rhodamine cleavage fluorescence; inhibition, % at 25 µM
# USP17 inh: inhibitors of human USP17 deubiquitinase; Ubiquitin carboxyl-terminal hydrolase 17-like protein 5 (Homo sapiens), A8MUK1; purified USP17, Ub-rhodamine cleavage fluorescence, 3 h; inhibition, % at 50 µM; 6.5% of 47,000 active; AID 1645855, 2021
# USP8 block: inhibitors of human USP8 deubiquitinase; purified USP8, Ub-rhodamine cleavage fluorescence, 30 min; AID 1645853, 2021; inhibition, % at 20 µM; 4.2% of 47,000 active
# An asterisk follows results filed as active; i = inactive; / = no result given. Rule as the data show it: active = inhibition above about 30%; inactive = the rest.
SMILES,UCHL1 block,USP7 inh,USP10 inh,USP30 inh,USP17 inh,USP8 block
Cc1ccc(Nc2c(S(=O)(=O)c3ccc(C)cc3)cnc3ccc(Cl)cc23)cc1,2,7,-2,12,8,-54
O=C(Cn1cccc1C1=NC(c2ccccc2)CO1)N1CCCCCC1 (configuration not stated),-2,-7,-5,-11,-7,0
Cc1cc(O)cc2c1C(=O)c1c(O)ccc(O)c1C2=O,-21,-47,-4,-385,-37,-59
CC(C)Nc1nc(-c2ccccc2)nnc1-c1ccccc1,2,-5,4,31*,17,24
Cc1ccc(C)c(S(=O)(=O)N2CCN(c3nc(-c4cccs4)nc4ccccc34)CC2)c1,0,5,2,31*,14,-47
NC(=O)c1ccccc1NC(=O)COc1ccc2c(c1)oc(=O)c1ccccc12,1,10,15,-1,-4,55*
Cc1ccc(Nc2c(-c3ccccc3O)nc3c[n+](CC(N)=O)ccn23)cc1,4,-5,0,-224,-64,37*
COCCCNC(=O)c1nnn(-c2cccc3c2CCN(Cc2ccccn2)C3)c1C,-11,-11,-6,-224,-55,-4
Cc1ccn2cc(CCNS(=O)(=O)c3cc([N+](=O)[O-])ccc3C)nc2c1,4,7,-2,21,/,-82
COc1ccc([N+](=O)[O-])cc1C1N(c2ccccc2)CCN1c1ccccc1,0,4,1,3,31*,-16
CCCN1CCN(C(=O)C2CCN(c3cnc4nccnc4c3)CC2)CC1,-24,-26,-5,-369,-117,-80
Cc1nc2cc(N3CC(C(=O)Nc4ccccc4C)CC3=O)ccc2o1 (configuration not stated),-4,0,-4,9,6,28
O=C(Cn1cnc(-c2noc(-c3ccncc3)n2)c1)Nc1ccc(F)cc1,-3,-4,-5,-32,6,2
O=C(CCCc1nnc2c(=O)n(-c3cccc(F)c3)ccn12)NCc1ccc(Cl)cc1,15,28,17,-38,35*,19
Cc1ccc2[nH]c(=O)c(CN(CC3CCCO3)S(C)(=O)=O)cc2c1 (configuration not stated),-2,1,-4,23,2,-2
CCC1[C@@H](C)C(Nc2ccccc2)c2ccccc2N1C(=O)c1ccc([N+](=O)[O-])cc1 (some centres not stated),3,5,6,0,0,3
Cc1nnc(Nc2ccc(C(=O)Nc3c(Cl)cccc3Cl)cc2)c2ccccc12,-5,1,-7,-36,-15,-4
CCN1C(=O)c2cccnc2Sc2cc(NC(=O)CCc3cccc(OC)c3)ccc21,-8,-6,-5,-55,4,-20
CC1CCc2c(sc3nc(CN4CCOCC4)nc(Nc4ccc(C(C)(C)C)cc4)c23)C1 (configuration not stated),7,8,3,9,16,31*
Cc1cccc(NC(=O)c2ccc(CNC(=O)c3ccccc3)o2)c1C,0,3,-3,10,-1,-45
Cc1nc(-c2ccc(C(=O)Nc3ccc(F)cc3)cc2)cs1,10,34*,24,33*,19,65*
CC(C)CS(=O)(=O)N1C[C@H]2C[C@H](C(=O)N3CCN(C)CC3)[C@@H](C1)O2,-1,0,1,-5,-11,-52
Cc1nn(-c2ccccc2)c2nc(C(F)(F)F)[nH]c(=O)c12,0,3,1,/,4,7
C/C=C1/C2=CCCN3C(=O)O[C@H]([C@H]1O)[C@H]23,2,7,5,14,72*,8
Cc1ccc(OCCNC(=O)c2cc(=O)[nH]c3ccccc23)cc1,1,1,3,-2,43*,0
SMILES,UCHL1 block,USP7 inh,USP10 inh,USP30 inh,USP17 inh,USP8 block
Cc1ccc(-c2noc(-c3ccc(N4CCC5(CC4)OCCO5)nc3)n2)cc1,-3,0,1,-1,1,5
O=C(Cn1c(=O)[nH]c2c(-c3ccccc3)c[nH]c2c1=O)NCc1ccccc1Cl,-8,15,0,-96,-20,41*
Cc1cccc(N2C(=O)/C(=C\c3ccc4c(c3)OCO4)c3ccccc3C2=O)c1,-7,-11,-1,-14,42*,76*
N#Cc1c2ccc(OCc3ccc(Br)cc3)cc2n2ccccc12,-11,-17,-5,-133,-18,4
Cc1nn(-c2ccccc2)c2[nH]c(=O)c(CNC(C)c3cccs3)cc12 (configuration not stated),2,11,6,11,15,30*
CCN(CC)S(=O)(=O)c1ccc(OC)c(Nc2nc(-c3ccccc3)nc3ccccc23)c1,2,6,0,-3,39*,15
CCOC(=O)c1c2ccc(OCc3ccc([N+](=O)[O-])cc3)cc2n2ccccc12,8,5,2,8,25,74*
COc1ccc(C)cc1-n1nnnc1SCC(=O)c1cc(C)ccc1C,3,9,10,32*,4,-11
COc1cccc(S(=O)(=O)N2CC[C@@H]3[C@H]2C(=O)N(C)[C@@H](C)C(=O)N3C)c1,2,6,0,19,14,32*
Cc1ccccc1NC(=O)Cc1nc(COC(=O)c2cccc(S(=O)(=O)N3CC(C)OC(C)C3)c2)cs1 (configuration not stated),-7,-7,-5,-110,-38,-68
O=C(Nc1ccc(C(F)(F)F)cc1)C1CC(=O)N(c2ccc3c(c2)OCCO3)C1 (configuration not stated),4,-161,10,34*,35*,25
O=c1c2ccccc2c(-c2nc(-c3ccncc3)no2)cn1-c1ccccc1,0,-2,-3,7,73*,-1
Cc1nn(-c2ccc(Cl)cc2)c2[nH]c(=O)c(CNc3ccc(C(C)(C)C)cc3)cc12,3,5,3,0,39*,3
COc1ccc(-c2nc(CNC(=O)c3ccccc3F)cs2)cc1,3,7,1,28,4,0
COc1ccc(-c2nc(SCC(=O)Nc3ccc(C(C)=O)cc3)n[nH]2)cc1,-1,-2,2,-1,54*,4
Cc1cc(C)cc(C(=O)OCC(=O)Nc2ccc3c(c2)OCCO3)c1,0,0,5,14,5,1
COc1ccc(Cl)cc1Nc1nc(CN2CCOCC2)nc2sc3c(c12)CCC3,-1,-2,-2,-27,11,-7
O=C(O)CN1C[C@@H]2C[C@]2(c2ccccc2)C(=O)c2ncccc21,-14,-13,-8,-219,-33,12
CC(OC(=O)c1ccc2c(c1)OCO2)C(=O)NCC1CCCCC1 (configuration not stated),5,3,2,54*,54*,24
